Rows were chosen to be rich in hits. Some 2.9% of all compounds tested hit in one or more screens of this group.
Mcl1 Noxa PPI = disrupts binding of human Mcl-1 to Noxa peptide; Q07820; TR-FRET Mcl-1/Noxa peptide binding, 2 h; inhibition, % at 21.7 µM; actives 1.5% (n = 220,000);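 active means compounds that cut the protein-peptide binding signal by more than 50% relative to plate controls in a single-dose test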;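 further: His-tagged Mcl-1 with rhodamine Noxa BH3 peptide and terbium anti-His antibody; 0% = Mcl-1 plus Noxa peptide wells and 100% = peptide-only wells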
Pf gamet viab = kills late stage P. falciparum gametocytes; P. falciparum stage V gametocytes, ATP luminescence, 24 h; inhibition, % at 10.9 µM; actives 0.065% (n = 150,000); AID 743093;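 active means inhibition above the mean plus 3 SD of compounds within the control limits, set per campaign, cut at about 38% in these data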;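 further: 0% = DMSO wells and 100% = medium only without gametocytes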
14-3-3 Bad inh = disrupts binding of bovine 14-3-3 zeta to phospho-Bad peptide. P63103. TR-FRET 14-3-3zeta/Dy647-pBad peptide displacement, 1 h. inhibition, % at 21.7 µM. actives 0.71% (n = 220,000). AID 781;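 active means inhibition above about 70%, limit read from the data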;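 further: 0% = full 14-3-3 plus peptide FRET controls and 100% = background without 14-3-3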
Hck-Nef inh = blocks Nef-activated human Hck kinase; inhibition, % at 20 µM; actives 0.68% (n = 220,000); Recombinant Hck-YEEI plus Nef, Z-Lyte FRET kinase assay; AID 463187; P08631;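 active means Hck-Nef kinase inhibition above about 50%, limit read from the data; inactive means inhibition below that limit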;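 further: 0% = DMSO with Hck plus Nef and 100% = Hck alone without Nef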
Target sequence (P08631 whole entry, looked up): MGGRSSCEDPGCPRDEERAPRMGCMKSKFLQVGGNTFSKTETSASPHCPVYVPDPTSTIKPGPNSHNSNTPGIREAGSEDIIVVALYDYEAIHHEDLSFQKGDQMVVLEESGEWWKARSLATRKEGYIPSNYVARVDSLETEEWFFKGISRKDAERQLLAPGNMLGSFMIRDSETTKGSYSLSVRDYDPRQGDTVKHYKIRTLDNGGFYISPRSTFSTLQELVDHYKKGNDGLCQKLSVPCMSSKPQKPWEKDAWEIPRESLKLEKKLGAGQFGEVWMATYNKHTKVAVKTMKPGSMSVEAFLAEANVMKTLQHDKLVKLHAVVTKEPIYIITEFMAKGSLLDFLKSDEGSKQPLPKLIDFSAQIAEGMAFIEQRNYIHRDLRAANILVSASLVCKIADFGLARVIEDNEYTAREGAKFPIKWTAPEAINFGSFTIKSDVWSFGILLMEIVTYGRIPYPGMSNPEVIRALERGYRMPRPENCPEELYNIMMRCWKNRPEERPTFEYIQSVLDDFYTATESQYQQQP
Mcl-1 Bim block = inhibitors of Bim-Mcl-1 interaction, human | Bead-based flow cytometry, Bim peptide-Mcl-1 binding | inhibition, % at 10 µM | actives 0.1% (n = 190,000) | Q07820; in the data active means inhibition above about 40%;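 further: 0% = no compound tracer wells and 100% = peptide blocker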
Mcl1 Bid PPI = disrupts binding of human Mcl-1 to Bid peptide | actives 0.97% (n = 220,000) | inhibition, % at 21.7 µM | TR-FRET Mcl-1/Bid-Dy647 peptide binding, 1536-well;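 active means compounds that cut the binding signal by more than half at the single screening dose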;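 further: His-tagged Mcl-1 with europium anti-His antibody binding Bid BH3 peptide; 0% = Mcl-1 plus peptide wells and 100% = peptide-only wells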
Hck-Nef confirm = Hck-Nef kinase inhibition, confirmation; shares compounds with Hck-Nef inh; Recombinant Hck-YEEI:Nef, Z-Lyte FRET kinase assay; calls only at 10 µM; actives 28% (n = 1,300);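 active means average inhibition of at least 50%, with Z-scores no higher than 3 in both the phospho-tyrosine peptide and fluorescence counterscreens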
Starred values were filed as active, the others as inactive; [ ] = remark or other dose.

`Cc1nc(SCC(=O)Nc2ccc3c(c2)OCCO3)c2oc3ccccc3c2n1` gave Mcl1 Noxa PPI -111.3, Pf gamet viab 9.7, 14-3-3 Bad inh 38.3, Hck-Nef inh 80.9*, Mcl-1 Bim block -3.0, Mcl1 Bid PPI 28.5 and Hck-Nef confirm inactive.
O=C(O)C(Cc1ccccc1)N1C(=O)/C(=C/c2ccccc2)SC1=S (centres undefined) was read as Mcl1 Noxa PPI 20.8, Pf gamet viab 2.8, 14-3-3 Bad inh -1.0, Hck-Nef inh 9.4, Mcl-1 Bim block -5.0 and Mcl1 Bid PPI 17.4.
For Cc1ccc(NC(=O)Cn2c(O)c(N=NC(=O)c3cc([N+](=O)[O-])ccc3O)c3ccccc32)cc1 the results were Mcl1 Noxa PPI 50.5*, 14-3-3 Bad inh -1.9, Hck-Nef inh 67.6*, Mcl1 Bid PPI -29.0 and Hck-Nef confirm active.
Screening O=[N+]([O-])c1cc(/C=N\Nc2nccs2)ccc1O returned Mcl1 Noxa PPI 100.5*, 14-3-3 Bad inh 74.8*[fluorescence artefact?], Hck-Nef inh 0.6, Mcl-1 Bim block 1.0 and Mcl1 Bid PPI 60.5*.
`CCCC(=O)NCCc1cc2cc(C)c(C)cc2[nH]c1=O` gave Mcl1 Noxa PPI 13.3, 14-3-3 Bad inh 4.8, Hck-Nef inh -10.4, Mcl-1 Bim block -3.0 and Mcl1 Bid PPI 15.7.
For COc1ccc(N/C=C\C(=O)c2ccc3ccccc3c2)cc1 the results were Pf gamet viab -15.4.
O=C(N/N=C/c1ccc(-c2ccc(Cl)c(C(=O)O)c2)o1)c1cc2c(ccc3ccccc32)o1 was read as Mcl1 Noxa PPI 109.7*, Pf gamet viab 7.7, 14-3-3 Bad inh 56.8, Hck-Nef inh 71.7*, Mcl1 Bid PPI 95.6* and Hck-Nef confirm active.
`O=C(c1ccccc1)N1CCN=C1c1ccccc1` gave Mcl1 Noxa PPI 1.4, 14-3-3 Bad inh -2.5, Hck-Nef inh 1.9, Mcl-1 Bim block -2.0 and Mcl1 Bid PPI -7.8.
For CC(C)CC(C(=O)OCC(=O)Nc1cccc(Cl)c1)N1C(=O)C2CC=CCC2C1=O (centres undefined) the results were Mcl1 Noxa PPI -2.0, Pf gamet viab -12.0, 14-3-3 Bad inh 8.6, Hck-Nef inh 2.3, Mcl-1 Bim block -4.0 and Mcl1 Bid PPI -8.7.
For COc1ccc(-c2oc3ncnc(NCCCN4CCOCC4)c3c2-c2ccc(OC)cc2)cc1 the results were Mcl1 Noxa PPI 15.0, Pf gamet viab 13.2, 14-3-3 Bad inh -3.2, Hck-Nef inh 93.7*, Mcl-1 Bim block -1.0, Mcl1 Bid PPI -7.1 and Hck-Nef confirm active.
`CC1CC1C(=O)OCC(=O)NCc1ccccc1Cl` (centres undefined) gave Mcl1 Noxa PPI 22.3, 14-3-3 Bad inh 3.9, Hck-Nef inh 1.9, Mcl-1 Bim block 1.0 and Mcl1 Bid PPI 9.8.
Screening CC1=NOC(=O)/C1=C/c1ccc(-c2ccc(Cl)cc2)o1 returned Mcl1 Noxa PPI 67.0*, 14-3-3 Bad inh 51.0, Hck-Nef inh 1.5, Mcl-1 Bim block 0.0 and Mcl1 Bid PPI 67.2*.
`O=C(N=Nc1c(O)[nH]c2ccccc12)c1ccc(CN2CCOCC2)cc1` gave Mcl1 Noxa PPI 12.9, Pf gamet viab 5.3, 14-3-3 Bad inh -12.1, Hck-Nef inh 94.5*, Mcl-1 Bim block 0.0, Mcl1 Bid PPI -30.4 and Hck-Nef confirm active.
For CC(=O)Oc1ccc2c(C)cc(=O)oc2c1 the results were Mcl1 Noxa PPI -3.3, Pf gamet viab -21.6, 14-3-3 Bad inh -14.7, Hck-Nef inh 86.0*, Mcl-1 Bim block -2.0, Mcl1 Bid PPI 14.2 and Hck-Nef confirm inactive.
Screening Nc1nc(N)c(N=Nc2ccc(C(=O)O)cc2)c(N)n1 returned Mcl1 Noxa PPI 6.5, 14-3-3 Bad inh 2.5, Hck-Nef inh -4.3 and Mcl1 Bid PPI -5.5.
Screening O=C(NC1CC1)c1cc(-c2ccccn2)nc2ccccc12 returned Mcl1 Noxa PPI -3.8, Pf gamet viab -9.4, 14-3-3 Bad inh 6.8, Hck-Nef inh 1.3, Mcl-1 Bim block -4.0 and Mcl1 Bid PPI -9.8.
`Cc1ccccc1Nc1ncnc2c1cnn2-c1ccccc1` gave Mcl1 Noxa PPI 10.3, 14-3-3 Bad inh 10.0, Hck-Nef inh 56.0*, Mcl-1 Bim block 1.0, Mcl1 Bid PPI -14.2 and Hck-Nef confirm active.
Cn1c(=O)c2c(nc(N/N=C3\CCCc4ccccc43)n2Cc2ccc(F)cc2)n(C)c1=O was read as Mcl1 Noxa PPI 7.4, Pf gamet viab 4.1, 14-3-3 Bad inh 12.8, Hck-Nef inh 0.6, Mcl-1 Bim block -22.0 and Mcl1 Bid PPI -34.8.
Screening CC1=NOC(=O)/C1=C\c1ccc(-c2ccc(Br)cc2C(=O)O)o1 returned Mcl1 Noxa PPI 15.9, 14-3-3 Bad inh 8.6, Hck-Nef inh 5.2, Mcl-1 Bim block 0.0 and Mcl1 Bid PPI -114.8.
COc1ccc(NS(=O)(=O)c2cccc(C(=O)N/N=C(\C)c3ccc(-n4ccnc4)cc3)c2)cc1 was read as Mcl1 Noxa PPI 5.6, Pf gamet viab -1.6, 14-3-3 Bad inh 33.4, Hck-Nef inh 59.0*, Mcl-1 Bim block -1.0, Mcl1 Bid PPI 24.9 and Hck-Nef confirm inactive.
Screening CCn1c2ccccc2c2c3ncc4cccn4c3ccc21 returned Mcl1 Noxa PPI -12.5, 14-3-3 Bad inh -4.7, Hck-Nef inh 95.5*, Mcl1 Bid PPI -10.4 and Hck-Nef confirm inactive.
`CCn1c(SCC(=O)Nc2ccc3c(c2)oc2ccccc23)nnc1-c1ccc(N)cc1` gave Mcl1 Noxa PPI 55.8*, Pf gamet viab -19.6, 14-3-3 Bad inh 65.8, Hck-Nef inh 0.1, Mcl-1 Bim block 2.0 and Mcl1 Bid PPI 58.3*.
CC1(C)C2CC=C(/C=N/NC(=O)c3ccccc3O)C1C2 (centres undefined) was read as Mcl1 Noxa PPI 25.2, Pf gamet viab 0.3, 14-3-3 Bad inh -7.2, Hck-Nef inh 1.1, Mcl-1 Bim block -6.0 and Mcl1 Bid PPI -30.0.
C=CCn1c(SCC(=O)Nc2sccc2C#N)nc2sc(C)c(C)c2c1=O was read as Mcl1 Noxa PPI 7.9, 14-3-3 Bad inh 3.8, Hck-Nef inh 63.3*, Mcl-1 Bim block -4.0, Mcl1 Bid PPI 4.4 and Hck-Nef confirm active.
`O=C(CSc1nc2ccc(Cl)cc2[nH]1)NC1CCCc2ccccc21` (centres undefined) gave Mcl1 Noxa PPI 11.9, Pf gamet viab 12.9, 14-3-3 Bad inh 1.5, Hck-Nef inh 4.9, Mcl-1 Bim block -2.0 and Mcl1 Bid PPI 3.9.
`O=C(c1cnn(C(=O)COc2ccc(Cl)cc2)c1)c1ccccc1O` gave Mcl1 Noxa PPI -27.0, Pf gamet viab 7.0, 14-3-3 Bad inh 25.4, Hck-Nef inh 50.3*, Mcl-1 Bim block 0.0, Mcl1 Bid PPI -42.5 and Hck-Nef confirm active.
For COc1c(O)c(O)c2oc(-c3ccccc3)cc(=O)c2c1OC the results were Mcl1 Noxa PPI -5.9, 14-3-3 Bad inh -1.8, Hck-Nef inh 66.3*, Mcl-1 Bim block -2.0, Mcl1 Bid PPI -8.7 and Hck-Nef confirm active.

From PubChem
